Compounds with a hit are over-represented: about 3.1% of the library has one in this group of screens.
TDP1 inh – TDP1 (human) enzyme inhibition | Q9NUW8 | recombinant TDP1, AlphaScreen DNA substrate cleavage | Potency, µM (doses to about 130 µM), without a hit: at the top dose activity change, negative = inhibition, usual class: inhibitors | 350,000 tested, 0.28% active; note: % is set by controls: 0 for no effect and ±100 for the full control effect; nearly all actives have a fitted effect of over 40% in size
Target sequence (Q9NUW8 whole entry, looked up): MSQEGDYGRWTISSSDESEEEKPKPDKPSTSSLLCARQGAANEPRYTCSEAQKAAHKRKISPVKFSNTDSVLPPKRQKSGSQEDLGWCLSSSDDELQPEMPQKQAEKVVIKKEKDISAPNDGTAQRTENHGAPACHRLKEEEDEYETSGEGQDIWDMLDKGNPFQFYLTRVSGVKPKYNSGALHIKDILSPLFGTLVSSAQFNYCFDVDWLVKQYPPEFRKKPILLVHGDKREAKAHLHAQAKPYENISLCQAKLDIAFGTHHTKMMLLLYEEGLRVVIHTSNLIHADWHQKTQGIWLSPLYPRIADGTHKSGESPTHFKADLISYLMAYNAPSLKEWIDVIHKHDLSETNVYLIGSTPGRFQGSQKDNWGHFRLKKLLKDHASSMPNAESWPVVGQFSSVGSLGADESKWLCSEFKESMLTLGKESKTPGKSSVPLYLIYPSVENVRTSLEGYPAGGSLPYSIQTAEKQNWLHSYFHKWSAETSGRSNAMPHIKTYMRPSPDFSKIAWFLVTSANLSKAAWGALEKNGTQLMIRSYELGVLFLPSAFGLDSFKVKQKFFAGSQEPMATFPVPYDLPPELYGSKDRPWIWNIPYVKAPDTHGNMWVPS
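Enzyme-compound mixtures sat 15 min at room temperature, followed by a 5 min reaction with 15 nM final substrate and 10 min with AlphaScreen beads. Recombinant human Tdp1 was used at 1 nM final.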
Pin1 inhibitor – human Pin1 inhibition. Q13526. Potency, µM (highest dose often 115 µM), for inactives: at the highest dose activity, negative = inhibition, usual class: inhibitors. Pin1 FP peptide displacement, HiFluor488, 10 min. 390,000 tested, 0.009% active. AID 504891; active = well fitted inhibition curve with a large enough effect in the polarisation, with a control signal flat, not every such curve was filed as active; inconclusive = small, poorly fitted or top-dose-only effect, or effect the other way, or a change in a side signal; inactive = no such curve, though single readings can be large or run the other way; the % refers to the polarisation; note: % is set by controls: 0 for no effect and ±100 for the full control effect
Tb PFK block – blocks T. brucei phosphofructokinase. O15648. Potency, µM (doses to about 57.5 µM), for the others: top-dose activity, negative = inhibition, most hits filed as inhibitors. T. brucei PFK, ADP-Glo luminescence. 330,000 tested, 0.17% active;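 note: 0% = uninhibited 1x PFK enzyme wells and -100% = no-enzyme wells; nearly all actives have a fitted effect of over 60% in size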
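PFK 1.25 nM, F6P 0.5 mM, ATP 0.1 mM, 0.1 M TEA pH 8.0, 5 mM MgCl2, 0.01% Tween20, 0.1% BSA; 45 min RT. ADP-Glo readout. qHTS titration up to 57 uM; curves fitted, compounds curve-classed.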
VDR inh – vitamin D3 receptor (human) inhibition. 400,000 tested, 0.93% active. Potency, µM, inactives show max response, negative = inhibition, hits mostly inhibitors. AID 504847. VDR-SRC2-3 peptide fluorescence polarization, 2 h; note: % is set by controls: 0 for no effect and ±100 for the full control effect
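FP read-out; VDR + SRC2-3 coactivator peptide; 23 nl compound by pintool; 2 h RT incubation; reagents held at 4 deg C, protected from light.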
S-ASM inh – blocks human secretory acid sphingomyelinase; placental ASM, HMU-PC fluorogenic substrate, 60 min; 340,000 tested, 0.006% active; Potency, µM (titrated, usually from 57.5 µM), inactives show at the highest dose activity change, negative = inhibition, hits mostly inhibitors; P17405
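Steps: dispense placental human ASM, pin compound, wait 10 min at room temperature, add HMU-PC0 substrate at 9 uM final, incubate 60 min at 37 °C, add stop solution raising pH to 10, read fluorescence.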
PLK1 PBD inh – blocks phosphopeptide binding to human PLK1 polo-box domain; P53350; Plk1 PBD binding of FITC phosphopeptide, fluorescence polarization; Potency, µM, inactives show max response, negative = inhibition, actives largely listed as inhibitors; 360,000 tested, 2.8% active; note: series mostly up to about 57 µM; % is set by controls: 0 for no effect and ±100 for the full control effect; nearly all actives have a fitted effect of over 65% in size
* marks the source's active call; other numbers are inactive results; ? = inconclusive; . = no result given; [ ] = another dose, or the depositor's remark. Unless noted, calls come from the whole dose curve; as a rule, active = well fitted curve in the direction sought with a large enough effect; inconclusive = small, poorly fitted or top-dose-only effect, or another doubt; inactive = no such curve, though single readings can be large; an effect the other way counts as inactive or inconclusive. Potency is the fitted concentration of half-maximal effect.

SMILES | TDP1 inh | Pin1 inhibitor | Tb PFK block | VDR inh | S-ASM inh | PLK1 PBD inh
CCOC(=O)c1c(/N=C/c2cccc([N+](=O)[O-])c2O)sc2c1CCC2 | 3% | ? | -5% | -32% | 0% | 27µM*
CC(C)(C)c1cc(-c2n[nH]c(=S)n2-c2ccc(Cl)cc2)n[nH]1 | 1% | 1% | 3% | ? | -2% | 30µM*
COc1ccc(OC)c2sc(N3CCN(C(=O)c4ccco4)CC3)nc12 | 0% | 1% | . | -4% | . | .
O=C(CCN1C(=O)c2ccccc2C1=O)Nc1ccc(S(=O)(=O)N2CCOCC2)cc1 | 2% | 3% | -1% | ? | 0% | 24µM*
O=C(CN1C(=O)C2CCCCC2C1=O)Nc1nc(-c2ccccn2)cs1 (stereo not drawn) | 2% | 2% | -7% | -8% | 2% | 24µM*
CC(=O)Nc1ccc(Nc2c3c4c(cccc4n(C)c2=O)C(=O)c2ccccc2-3)cc1 | 5% | ? | 8% | 11% | -20% | 6.7µM*
CCn1c(SCC(=O)N2CCCC(C)C2)nnc1-c1ccco1 (stereo not drawn) | 6%[0.0935 µM] | 0% | 0% | -18% | -3% | -8%
COc1ccc(CNC(=O)CCC2N=C3c4ccccc4N=C(SCc4ccc(F)cc4)N3C2=O)cc1 (stereo not drawn) | 2% | 3% | . | 3% | . | .
Cc1ccc(Nc2nnns2)cc1 | 0% | 3% | -8% | 79µM* | 2% | 24µM*
O=S1OCCN1c1ccccc1 (stereo not drawn) | . | 4% | 0% | 0% | 6% | 34µM*
C=CC(=O)OCCOCCOC(=O)C=C | 6% | . | . | . | . | .
COc1ccc(CCNC(=O)CCc2c(C)nc3c(c(C)nn3-c3ccccc3)c2C)c(OC)c1 | 10% | -4% | . | 1% | . | .
COC(=O)C1=C(C(=O)OC)[C@@H]2N(C)c3ccccc3[C@@]23C[C@@H](C(=O)OC)N(S(=O)(=O)c2ccc(C)cc2)C3=N1 | 6%[21 µM] | . | . | . | . | .
O=C(CCC1CCCC1)N1CCN(C(=O)c2ccco2)CC1 | 5% | -4% | 4% | -6% | 2% | 24µM*
O=C(CN1C(=O)c2ccccc2C1=O)NCc1ccc(F)cc1 | . | -1% | 1% | ? | -3% | 7.5µM*
Nc1ccccc1N=c1ssnc1Cl | 4% | -5% | ? | ? | 30% | 4.7µM*
Cc1csc(NC(=O)c2ccccc2)n1 | . | -7% | -5% | -18% | -5% | -6%
Cc1cc(OCCn2cc(C(=O)c3cccs3)c3ccccc32)ccc1Cl | -3% | 5% | . | -8% | . | .
COc1ccccc1NC(=O)CSc1nnnn1-c1ccccc1F | . | -14% | -1% | -9% | -4% | 27µM*
CCC(=O)OC1=C(C(C)=O)N(Cc2ccccc2)S(=O)(=O)c2ccccc21 | 3% | -6% | . | -7% | . | .
COc1cccc(C2=NS(=O)(=O)N(C)C(C(=O)Nc3ccccc3SC)=C2)c1 | 9% | 10% | . | -8% | . | .
O=S1(=O)[C@H]2C[C@@H]3C=C[C@@]2(CN1Cc1ccc(F)cc1)O3 | . | 4% | -1% | ? | -3% | 24µM*
CC(C)(C)NC(=O)C(c1ccco1)N(C(=O)Cn1nnc(-c2ccc(F)cc2)n1)c1cccc(F)c1 (stereo not drawn) | 5%[56.1 µM] | -3% | 0% | -9% | -4% | -7%
C#CCOc1ccc(C(=O)N(C)c2ccccc2I)cc1 | 9% | -12% | . | -1% | . | .
O=C(Nc1nc2ccc(S(=O)(=O)N3CCCC3)cc2s1)c1ccc(F)cc1 | 3% | ? | . | -6% | . | .
SMILES | TDP1 inh | Pin1 inhibitor | Tb PFK block | VDR inh | S-ASM inh | PLK1 PBD inh
CC(C)Nc1nc2ccccc2c(=O)[nH]1 | 3% | -7% | 5% | ? | 2% | 21µM*
Cn1cccc1Cc1nnc(SCC(=O)Nc2ccc(F)cc2)n1-c1ccc(F)cc1 | 8% | 0% | 0% | ? | -7% | 24µM*
COC(=O)/C(=C(/F)Sc1cc(C)c(O)c(C)c1)C(F)(F)F | 5% | 5% | -3% | 1% | -5% | 3.8µM*
CCN1C(=O)[C@H]2[C@@H](c3ccc(C)cc3)N3C(=O)N(c4ccc(OC)cc4)C(=O)[C@@]3(C)[C@H]2C1=O | . | -5% | -2% | -20% | 0% | 21µM*
O=c1c2ccccc2sn1-c1ccc(Cl)c(S(=O)(=O)N2CCOCC2)c1 | 2% | -4% | . | ? | . | .
Cc1ccc(CN(c2ccc(C(=O)Nc3ccc4c(c3)OCO4)cc2)S(C)(=O)=O)cc1 | 7% | 4% | 2% | -3% | -10% | -3%
CCC(C)c1ccccc1OCCn1c(CCNC(=O)C2CCCCC2)nc2ccccc21 (stereo not drawn) | 1% | ? | . | -11% | . | .
Cn1c(CSc2ccccc2)c(C#N)c2ccccc21 | . | 11% | -3% | 60% | ? | -5%
CCn1c(COc2cccc(C)c2)nnc1SCC(=O)NC1CCCC1 | 10% | -2% | -1% | ? | 2% | 30µM*
O=S(=O)(c1cccs1)N1CCN(c2nc(-c3cccs3)nc3ccccc23)CC1 | -1% | -2% | . | -2% | . | .
O=C(CSc1nnc(NC2CCCCC2)s1)Nc1ccc2c(c1)C(=O)c1ccccc1C2=O | 7% | 0% | -1% | 21% | -21% | -24%
CCn1c(N)c(C(=O)Nc2ccccc2C(=O)OC)sc1=S | 8% | 4% | 1% | -5% | -19% | 12µM*
COc1ccc(C2CC(=O)N(CC(=O)Nc3ccc(C)c(Cl)c3)c3ccccc3S2)cc1OC (stereo not drawn) | 0% | 5% | . | -3% | . | .
Cc1ccc(NC(=O)COc2ccc(/C=N/NC(=O)CSCc3ccccc3)cc2)cc1 | 56µM* | 20% | -29% | 17% | 0% | 1%
COc1ccc(OCC(O)Cn2c(NCCO)nc3c2c(=O)n(C)c(=O)n3C)cc1 (stereo not drawn) | . | 5% | . | 8% | . | .
O=C(NCCNC(=O)c1ccccc1[N+](=O)[O-])c1ccccc1[N+](=O)[O-] | . | -4% | . | 0% | 4% | -1%
COc1cc(C(=O)NC2CC(C)(C)Cc3c2cnn3-c2ccccc2)cc(OC)c1OC (stereo not drawn) | 0% | -1% | 0% | ? | -4% | 30µM*
Cc1cc(C)cc(NC(=O)c2ccc3c(c2)nnn3C2CCCC2)c1 | 5% | -5% | . | -5% | . | .
CCSc1nnc(NC(=O)C2CCCN(S(=O)(=O)c3cnc[nH]3)C2)s1 (stereo not drawn) | 2% | -2% | 2% | -4% | -1% | 30µM*
